About 5,100 (6%) of roughly 85,000 compounds were called active.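 The calls were made as follows: active = viability at or below 40%; inactive = viability above 40%.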 The list comes from a sample in which actives are over-represented; it also holds similar structures and randomly drawn compounds.
Assay: H69AR cell viability reduction – human, 86K library, primary screen (AID 598);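 also: multidrug resistant small cell line overexpressing MRP-1 efflux transporter; 100% = mean luminescence of untreated control wells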
Details: H69AR lung tumor viability, ATP luminescence, 72 h; at 10 µM; active compounds read low

SMILES | viability
CCn1c(COc2ccc(OC)cc2)nnc1SCC(=O)Nc1cc(OC)ccc1OC | 71.4% (inactive)
Cc1cccc(C(=O)Nc2ccccc2N2CCN(c3ccc(F)cc3)CC2)c1 | 89.6% (inactive)
COc1ccc([N+](=O)[O-])cc1C1NN=C(c2cccc3ccccc23)S1 (stereo not drawn) | 27.1% (active)
O=C(Nc1ccccc1)Nc1ccccc1C(=O)NCc1ccco1 | 99.2% (inactive)
COc1ccc2c(c1)cc1n2CCN=C1NN | 90.8% (inactive)
O=C(CN(c1ccccc1)S(=O)(=O)c1ccc(Cl)cc1)Nc1ccccc1C(=O)N1CCCC1 | 84.3% (inactive)
O=C(c1cn(-c2ccccc2)nc1-c1cccnc1)N1CCCCC1 | 90.8% (inactive)
O=C(NC1CCCCC1)n1c(=O)oc2cc(S(=O)(=O)N3CCCCC3)ccc21 | 60.7% (inactive)
CN(C)c1nc(N)nc(CSc2ccccn2)n1 | 91% (inactive)
Clc1ccc(-n2nnnc2-c2cnc(-c3ccccn3)nc2-c2cccs2)cc1 | 18.2% (active)
FC(F)(F)c1nnc2ccc(N3CCN(c4ccccc4)CC3)nn12 | 92.5% (inactive)
O=C(CSC1=Nc2ccccc2C2=NC(CC(=O)NCc3ccco3)C(=O)N12)NCc1ccco1 (stereo not drawn) | 85.9% (inactive)
Cc1cccc(C)c1OC(=O)CSc1nnc(-c2ccccc2)o1 | 98.4% (inactive)
CN(C)CCNC(CC(=O)Nc1ccc(Cl)c(Cl)c1)C(=O)O (stereo not drawn) | 99.7% (inactive)
CCc1nnc(NC(=O)CSc2nc3ccccc3c(=O)n2CCCOC)s1 | 64.5% (inactive)
Cc1ccc(C(=O)NCC2CCCO2)o1 (stereo not drawn) | 93.7% (inactive)
Cc1cc(Br)ccc1NC(=O)C1CCCO1 (stereo not drawn) | 101% (inactive)
COCCNC(=O)COc1ccc(C)c(C)c1 | 86% (inactive)
CCn1nnnc1SCC(=O)c1ccc(C)cc1C | 101% (inactive)
O=C1NC(c2cc3c(cc2Cl)OCO3)Oc2ccccc21 (stereo not drawn) | 32.9% (active)
Cc1ccccc1OCCC(=O)Nc1c(C)n(C)n(-c2ccccc2)c1=O | 91% (inactive)

SMILES | viability
Cc1nn(C)cc1CNC(=O)Nc1ccc(Cl)cc1 | 90.8% (inactive)
COc1ccc(C2C(C(C)=O)=C(O)C(=O)N2c2nccs2)cc1 (stereo not drawn) | 106% (inactive)
CCc1ccc(C2C(C#N)=C(N)Oc3n[nH]c(CC(=O)OC)c32)cc1 (stereo not drawn) | 92.7% (inactive)
O=C1Nc2ccccc2C12Nc1ccccc1S2 (stereo not drawn) | 85.7% (inactive)
CS(=O)(=O)N(Cc1nc2sc3c(c2c(=O)[nH]1)CCCC3)C1CCCCC1 | 16.8% (active)
CN(C)CCSc1nc(N)c2c3c(sc2n1)COC(C)(C)C3 | 91.2% (inactive)
C=CCn1c(SCc2c(C(=O)OC)sc(N)c2C(=O)OC)nnc1-c1ccc(Cl)cc1 | 45.2% (inactive)
O=C(NCCSCc1ccccc1)c1ccc(Cl)c(S(=O)(=O)N2CCOCC2)c1 | 72.6% (inactive)
N#C/C(=C(\O)CCl)c1nnc2n1CCCCC2 | 26.2% (active)
CCC(c1nnnn1Cc1ccco1)N(Cc1cc2cc(OC)ccc2[nH]c1=O)C1CCCCC1 (stereo not drawn) | 76.8% (inactive)
CCOc1ccc(NC(=O)C2CCCN(C(=O)Nc3ccccc3)C2)cc1 (stereo not drawn) | 79.5% (inactive)
O=C(COc1ccccc1)Nc1nonc1NC(=O)COc1ccccc1 | 93.3% (inactive)
CN(C)S(=O)(=O)c1ccc(N2CCCC2)c(C(=O)NCc2ccccc2)c1 | 83.6% (inactive)
CCOC(=O)c1nc(-c2ccc3c(c2)OCO3)[nH]c1C | 36% (active)
O=C(CN1CCN(C(=O)c2ccco2)CC1)Nc1ccc(Cl)c(C(F)(F)F)c1 | 19.9% (active)
Cc1nnc(SCC(=O)NC(=O)NC2CCCC2)n1N | 109% (inactive)
CCOC(=O)CSc1nnc(-c2ccncc2)o1 | 95.7% (inactive)
Oc1c(CN2CCN(c3ccc(F)cc3)CC2)cc(Cl)c2cccnc12 | 5.07% (active)
O=C(CN1CCCCCC1)N1c2ccccc2Sc2ccc(C(F)(F)F)cc21 | 36.8% (active)
CCOc1ccccc1N=C1NC(=O)CS1 | 85.9% (inactive)
COc1ccc(Cl)cc1C(=O)NCc1cn(C)nc1C | 86.1% (inactive)

SMILES | viability
CCOc1ccc(S(=O)(=O)NCCSc2ccccc2)cc1 | 105% (inactive)
CCC1CCCCN1CCCNC(=O)C1CCC(Cn2c(=O)[nH]c3ccccc3c2=O)CC1 (stereo not drawn) | 77.4% (inactive)
CCOc1cc(NC(=O)c2ccco2)c(OCC)cc1NC(=O)COc1ccccc1 | 91.9% (inactive)
COc1cc2c(cc1OC)C(c1ccc(C)o1)CC(=O)N2 (stereo not drawn) | 85.8% (inactive)
O=C(NC1CCCC1)C(c1ccccn1)N(C(=O)c1csnn1)C1CCCC1 (stereo not drawn) | 81.2% (inactive)
COC(=O)c1sccc1-n1cccc1C(=O)C(=O)N1CCCCC1 | 95.1% (inactive)
C=C(C)CSc1nnc(-c2ccc(C)cc2)n1N | 99.4% (inactive)
COC(=O)CCSc1cc([N+](=O)[O-])cc2c1c(C1OCCS1)nn2-c1ccccc1 (stereo not drawn) | 98.2% (inactive)
CCOC(=O)C(=O)Nc1nc(-c2ccccc2)c(CC)s1 | 103% (inactive)
O=C(CN1CCN(C(=O)c2ccco2)CC1)Nc1ccc2c(c1)OCO2 | 110% (inactive)
CC1(C)NC(=O)N(CCCCSc2ccc(Cl)cc2)C1=O | 79% (inactive)
O=C(OCc1nnc(-c2ccccc2)o1)c1ccc2c(c1)C(=O)N(CCc1ccccc1)C2=O | 33.8% (active)
CCOc1ccccc1C(=O)NCc1ccco1 | 74.1% (inactive)
CSc1nc(-c2ccco2)nn1C(=O)CCc1ccccc1 | 94.3% (inactive)
COc1ccccc1NC1=NC2(CCCC2)N=C(N)N1 | 91.5% (inactive)
COc1ccc(/C(O)=C2\C(=O)C(=O)N(Cc3ccco3)C2c2ccc(OC)cc2OC)cc1 (stereo not drawn) | 97.1% (inactive)
CCNS(=O)(=O)c1ccc(NC(=O)Nc2cccc(OC)c2)cc1 | 82.3% (inactive)
O=C(Cn1cnc2ccccc2c1=O)NCC1COc2ccccc2O1 (stereo not drawn) | 104% (inactive)
O=C(Nc1ccccc1C(=O)NCCCn1ccnc1)c1ccc(Cl)cc1Cl | 75.6% (inactive)
CCC(C)Sc1nc2c(c(=O)[nH]c(=O)n2C)n1CC(O)COc1cccc2ccccc12 (stereo not drawn) | 30.7% (active)
Cc1nnc(SCC(=O)N2CCc3ccccc3C2)s1 | 85.3% (inactive)
